{"source": "PubChem BioAssay (NCATS)", "note": "Records with an inconclusive call do not appear. A number with no mark means an inactive call. Active and inactive are the calls of the source. The call rests on the fitted dose curve; in most records, active means well fitted inhibition curve with a large enough effect; inconclusive means small, poorly fitted or top-dose-only effect; inactive means flat fitted curve, though single readings scatter. On the % scale 0 is the no-effect control and ±100 the full control effect; potency means the concentration at half of the fitted maximal effect."}
{"tested_on": "MCC-26", "experiment": "qHTS assay to identify novel small-molecules to repurpose for Merkel cell carcinoma treatment (AID 1296009); further: nearly all actives have a fitted effect of over 60% in size", "conditions": "MCC and control cell lines, CellTiter-Glo viability, 72 h; series mostly up to 46 µM; activity change, negative = cytotoxicity: at the top concentration", "text": "MCC is a rare and aggressive neuroendocrine skin cancer with limited treatment options. Approximately 80% of MCCs have the Merkel cell polyomavirus (MCPyV) DNA integrated into the host genome (virus-positive: VP-MCC) and viral oncogenes drive oncogenesis. The remaining MCCs are virus-negative (VN-MCC) and are caused by UV mutagenesis. To identify novel treatments for VP-MCC and/or VN-MCC we screened three VP-MCC cell lines (WAGA, MKL-1, MKL-2), three VN-MCC cell lines (MCC-13, MCC-26, UISO), and four immortalized, non-transformed control cell lines (HaCaT, HEK293T, CRL7250, NIH-3T3) against ~2,400 compounds in the NCGC Pharmaceutical Collection (NPC) and ~1,900 compounds in the Mechanism Interrogation PlatE (MiPE). Using cell viability as a readout (CellTiter-Glo assay) we found both overlapping and distinct drugs that can be repurposed for the treatment of VP-MCC and VN-MCC.\nA high-throughput screen was conducted in 1536-well white flat bottom plates (Corning) on a Kalypsys robotic system. Cell lines WAGA, MKL-1, MKL-2, MCC-13, MCC-26, UISO, HaCaT, HEK293T, CRL7250, and NIH-3T3 were screened against 2 small molecule annotated drug libraries NPC and MIPE in dose response (8 and 11 pt. respectively) measuring cell viability after 72 hours of incubation. […] A 1,536 pintool (Kalypsys) was used to transfer 23 nL of compound in DMSO to the 1,536-well assay plates. After 72 hr incubation at 37 degree celsius, 2.5 uL of CellTiter-Glo (Promega) was dispensed into each well using a BiorapTR. Plates were incubated at room temperature for 10 min, transferred to a ViewLux (PerkinElmer) and the luminescence was recorded using an exposure time of 2 seconds. Relative luminescence units (RLUs) were normalized to in-plate controls (no cells as a positive (cytotoxicity) control, DMSO as negative control) and the normalized data was processed using NCATS in-house software."}
{"smiles": "CC1(C)OC[C@@H]2O[C@@]3(C(=O)O)OC(C)(C)O[C@H]3[C@@H]2O1", "activity change, negative = cytotoxicity": "8.07%"}
{"smiles": "CC(=O)Oc1ccc(C)cc1", "activity change, negative = cytotoxicity": "9.59%"}
{"smiles": "OCCOCCN1CCN(C2=Nc3ccccc3Sc3ccccc32)CC1", "activity change, negative = cytotoxicity": "-7.92%"}
{"smiles": "O=C1C(CCS(=O)c2ccccc2)C(=O)N(c2ccccc2)N1c1ccccc1", "note": "(stereo not given)", "activity change, negative = cytotoxicity": "2.11%"}
{"smiles": "CC(C)[C@@H]1CC[C@@H](C)CC1=O", "activity change, negative = cytotoxicity": "0.472%"}
{"smiles": "Nc1ccc(C(=O)NCC(=O)O)cc1", "activity change, negative = cytotoxicity": "-2.99%"}
{"smiles": "CC(=O)Nc1ccc(S(=O)(=O)Nc2ccc([N+](=O)[O-])cc2)cc1", "activity change, negative = cytotoxicity": "-4.46%"}
{"smiles": "O=C1C(=O)c2ccccc2C(O)=C1C1CCC(c2ccc(Cl)cc2)CC1", "note": "(stereo not given)", "activity change, negative = cytotoxicity": "9.77%"}
{"smiles": "CCN[C@@H]1C[C@H](N)[C@@H](OC2OC(CN)=CCC2N)[C@H](O)[C@H]1O[C@H]1OC[C@](C)(O)[C@H](NC)[C@H]1O", "note": "(stereo not given in full)", "activity change, negative = cytotoxicity": "2.75% [at 0.597 µM]"}
{"smiles": "Cc1ccccc1OCC(O)CO", "note": "(stereo not given)", "activity change, negative = cytotoxicity": "-0.687%"}
{"smiles": "COc1ccccc1N1CCN(CCCCNC(=O)c2ccc(-c3ccc(C(C)=O)cc3)cc2)CC1", "activity change, negative = cytotoxicity": "-18.2%"}
{"smiles": "Oc1ccccc1C=NCc1ccccc1", "activity change, negative = cytotoxicity": "5.97%"}
{"smiles": "Cc1cccc(C)c1NC(=O)c1ccccc1C(=O)O", "activity change, negative = cytotoxicity": "9.61%"}
{"smiles": "Cc1cc(C)cc(OCC2CNC(=O)O2)c1", "note": "(stereo not given)", "activity change, negative = cytotoxicity": "-4.41%"}
{"smiles": "CC(O)Cn1cnc2c1c(=O)n(C)c(=O)n2C", "note": "(stereo not given)", "activity change, negative = cytotoxicity": "-9.53%"}
{"smiles": "Cc1c[nH]c2ccccc12", "activity change, negative = cytotoxicity": "10.4%"}
{"smiles": "COc1ccc(-c2cc(C(F)F)nn2-c2ccc(S(N)(=O)=O)cc2)cc1F", "activity change, negative = cytotoxicity": "16.4%"}
{"smiles": "Nc1nc(Cl)nc2c1ncn2[C@@H]1O[C@H](CO)[C@@H](O)[C@@H]1F", "Potency": "3.76 µM (active)"}
{"smiles": "CN(Cc1ccc(C(C)(C)C)cc1)Cc1cccc2ccccc12", "activity change, negative = cytotoxicity": "-8.97%"}
{"smiles": "CC(=O)Nc1ccc(OC(=O)c2ccccc2OC(C)=O)cc1", "activity change, negative = cytotoxicity": "8.88%"}
{"smiles": "CCc1ccc(C(=O)C(C)CN2CCCCC2)cc1", "note": "(stereo not given)", "activity change, negative = cytotoxicity": "-16.7%"}
{"smiles": "CC(CNC1CCCCC1)OC(=O)c1ccccc1", "note": "(stereo not given)", "activity change, negative = cytotoxicity": "-14.9%"}
{"smiles": "COc1ccc(CN(CCN(C)C)c2ncccn2)cc1", "activity change, negative = cytotoxicity": "-1.34%"}
{"smiles": "Cc1cc2c(OCC(CNC(C)(C)C)OC(=O)c3ccccc3)cccc2[nH]1", "note": "(stereo not given)", "activity change, negative = cytotoxicity": "1.99%"}
{"smiles": "FC1(F)C(F)(F)C(F)(F)C2(F)C(F)(F)C(F)(F)C(F)(F)C(F)(F)C2(F)C1(F)F", "note": "(stereo not given)", "activity change, negative = cytotoxicity": "11.3%"}
{"smiles": "CCc1nn(CCCN2CCN(c3cccc(Cl)c3)CC2)c(=O)n1CCOc1ccccc1", "activity change, negative = cytotoxicity": "-4.01%"}
{"smiles": "CCCCCCCCCCC[C@@H](C[C@@H]1OC(=O)[C@H]1CCCCCC)OC(=O)[C@H](CC(C)C)NC=O", "activity change, negative = cytotoxicity": "-5.05%"}
{"smiles": "CCN(CC)CCNC(=O)COc1ccc(OC)cc1", "activity change, negative = cytotoxicity": "-12.5%"}
{"smiles": "COc1ccc(/C=N/NC(=O)c2ccncc2)cc1OC", "activity change, negative = cytotoxicity": "2.4%"}
{"smiles": "CCCCN=C(N)N=C(N)N", "activity change, negative = cytotoxicity": "-1.47%"}
{"smiles": "CC(C)=CCOc1ccc(/C=C/C(=O)c2ccc(OCC=C(C)C)cc2OCC(=O)O)cc1", "activity change, negative = cytotoxicity": "-1.81%"}
{"smiles": "Cc1cccc(C)c1NC(=O)CN1CCCC1", "activity change, negative = cytotoxicity": "-5.59%"}
{"smiles": "CCCCOC(=O)CC(CC(=O)OCCCC)(OC(C)=O)C(=O)OCCCC", "activity change, negative = cytotoxicity": "-2.49%"}
{"smiles": "C/C=C/c1ccc(O)c(OC)c1", "activity change, negative = cytotoxicity": "-1.33%"}
{"smiles": "O=C(Nc1ccccc1)OCC(CN1CCCCC1)OC(=O)Nc1ccccc1", "note": "(stereo not given)", "activity change, negative = cytotoxicity": "-6.86%"}
{"smiles": "CCN1CCCC(OC(=O)C(c2ccccc2)c2ccccc2)C1", "note": "(stereo not given)", "activity change, negative = cytotoxicity": "-0.594%"}
{"smiles": "COc1cc([C@H]2Oc3cc([C@H]4Oc5cc(O)cc(O)c5C(=O)[C@@H]4O)ccc3O[C@@H]2CO)ccc1O", "activity change, negative = cytotoxicity": "0.339%"}
{"smiles": "CCCCC(CC)COC(=O)/C=C/c1ccc(OC)cc1", "note": "(stereo not given)", "activity change, negative = cytotoxicity": "7.42%"}
{"smiles": "CCOC(=O)C(C#N)=C(c1ccccc1)c1ccccc1", "activity change, negative = cytotoxicity": "-6.95%"}
{"smiles": "O=[N+]([O-])c1cccc(S(=O)(=O)NCCNS(=O)(=O)c2cccc([N+](=O)[O-])c2)c1", "activity change, negative = cytotoxicity": "0.809%"}
